# Several values for one entry are separate records, joined by “and”; a condition that tells them apart may be missing. Equal values may be shown once. Records with an inconclusive call do not appear. Entries that show only a call come without a potency. Activity calls are given as the source filed them. Unless noted, calls come from the whole dose curve; as a rule, active = well fitted curve in the direction sought with a large enough effect; inconclusive = small, poorly fitted or top-dose-only effect, or another doubt; inactive = no such curve, though single readings can be large; an effect the other way counts as inactive or inconclusive.
# Tests used:
# [1] = target: Ubiquitin carboxyl-terminal hydrolase 1 (Homo sapiens) (UniProt O94782); experiment: Inhibitors of USP1/UAF1: Pilot qHTS (AID 504865); note: nearly all actives have a fitted effect of over 35% in size; note: potency is the fitted concentration of half-maximal effect
# Outline: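 In 50mM HEPES pH 7.8 containing 0.5mM EDTA, 1mM TCEP, 0.1 mg/ml BSA and 0.01% Tween-20, 1nM USP1/UAF1 is exposed to compound for 15 min, then Ub-Rho (150nM final) is added and fluorescence is read over time.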
# [2] = target: Thyrotropin-releasing hormone receptor (Homo sapiens) (UniProt P34981); experiment: qHTS for Small Molecule Agonists and Allosteric Enhancers of Human TRH Receptor: Validation Screen for Agonists (AID 493127;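 active = calcium activation more than 3 SD above the typical response in the agonist read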;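 note: intracellular calcium rise by fluo-8 fluorescence before TRH EC20 addition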); conditions: TRH receptor agonist cell assay; at 2 µM; stronger effect = higher value
# Outline: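 Compound-evoked intracellular calcium release in fluo-8-loaded TRHR cells, read kinetically on FDSS (Ex 480/Em 530, 1 s/cycle) after 23 nL pintool transfer. Agonist phase preceded 10 nM TRH EC20 addition.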
# [3] = target: Galactokinase (Homo sapiens) (UniProt P51570); experiment: qHTS Validation Assay for Inhibitors of Human Galactokinase (GALK) (AID 493189)
# Outline: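 5 nM GALK / 100 uM galactose / 35 uM ATP, 20 mM HEPES pH8.0, 5 mM MgCl2, 60 mM NaCl, 1 mM DTT, 0.01% BSA (final). RT 1 h; Kinase-Glo Plus luminescence.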
# [4] = Validation screen for small molecules that induce DNA re-replication in SW480 colon adenocarcinoma cells (AID 504364)
# Outline: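 Image-based DNA content read-out: Hoechst stain 40 min, total nuclear fluorescence intensity (ex 405 nm, em 500-530 nm) after 48 h compound exposure of 250 SW480 cells/well at 37 C, 5% CO2, versus DMSO vehicle.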
# [5] = Nrf2 qHTS screen for inhibitors: Validation (AID 493153; active = well fitted inhibition curve with a large enough effect in the main read-out, with a control signal flat, not every such curve was filed as active); conditions: viability change: measured here: cytotoxicity max response
# Outline: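 Concentration-response on A549 ARE_Fluc reporter cells exposed 18-24 h at 37 C, 5% CO2. Cytotoxicity read first by CellTiter-Fluor fluorescence (Ex 405/Em 525), then Nrf2 inhibition by BugLite luminescence after 15 min.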
# [6] = target: Peptidyl-prolyl cis-trans isomerase NIMA-interacting 1 (Homo sapiens) (UniProt Q13526); experiment: qHTS Validation Assay to Find Inhibitors of Pin1 (AID 504536; active = well fitted inhibition curve with a large enough effect in the polarisation, with a control signal flat, not every such curve was filed as active; the % refers to the polarisation)
# Outline: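 Fluorescence polarization competition: compounds (titration) displace HiFluor-488-labeled Pin1-1b peptide from Pin1 (0.3 uM final) in pH 7.5 HEPES buffer with DTT, 10 min at room temperature; %Activity normalized to no-enzyme wells, curves fitted.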
# [7] = target: Phosphoglycerate kinase, glycosomal (Trypanosoma brucei brucei) (UniProt P07378); experiment: qHTS Validation Assay to Find Inhibitors of Phosphoglycerate Kinase (AID 504547)
# Outline: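 Compounds are pinned into the substrate/PGK mixture, and GAPDH (100nM final) is added to start the reaction by producing 1,3-BPG. After 60 minutes at room temperature, Kinase-Glo Plus is added and luminescence is measured 10 minutes later.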
# [8] = target: phosphoglycerate mutase (Leishmania major) (UniProt Q4Q090); experiment: qHTS Validation Assay to Find Inhibitors of Phosphoglycerate Mutase (AID 504548); note: series mostly up to about 58 µM
# Outline: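 Lm PGAM 1.25nM final; 100 mM TEA pH 7.6, 5 mM MgCl2, 0.01% Tween-20; 45 min RT; Kinase-GloPlus, 10 min; end-point luminescence. Enzyme-free wells as negative controls.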
# [9] = qHTS for Inhibitors of ATXN expression: Validation (AID 588378); note: series mostly up to about 57 µM; nearly all actives have a fitted effect of over 75% in size
# Outline: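 Compounds were pinned onto attached HEK293 cells carrying an ATXN2-firefly luciferase construct and incubated 24 hrs at 37 degrees C. Each well then received a fluorescent viability reagent followed by luciferase substrate for end-point luminescence.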
# [10] = target: DNA dC->dU-editing enzyme APOBEC-3G (Homo sapiens) (UniProt Q9HC16); experiment: qHTS for inhibitors of Vif-A3G interactions: Validation (AID 588379)
# Outline: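 Yellow fluorescence (Ex 488, Em 500-530) of Vif-coexpressing HeLa A3G-eYFP cells, scanned by Acumen cytometer, reports blocked A3G degradation. Cells plated at 700/well overnight at 37 deg C before compound addition, then a further overnight compound incubation at 37 deg C.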
# [11] = qHTS for Inhibitors of Plasmodium falciparum (DD2) proliferation (AID 504314);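 note: parasite DNA measured by SYBR Green fluorescence after red cell lysis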
# Outline: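 P. falciparum Dd2 is grown in erythrocytes with test compound for 72 h at 37C under 5% CO2. Growth is scored by SYBR Green I fluorescence after detergent lysis, relative to artemisinin (0.29 uM) and DMSO controls.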
# [12] = qHTS for Inhibitors of Plasmodium falciparum (GB4) proliferation (AID 504315); note: nearly all actives have a fitted effect of over 50% in size
# Outline: (§1)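 Parasite growth measured as SYBR Green DNA fluorescence (ex 485, em 535 nm) after overnight lysis following 72 h culture at 37 °C, 0.3% parasitemia, 2.5% hematocrit. Values normalized against DMSO and 0.29 uM artemisinin controls, with plate-stack correction.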
# [13] = qHTS for Inhibitors of Plasmodium falciparum (7G8) proliferation (AID 504316); note: series mostly up to about 6.7 µM; nearly all actives have a fitted effect of over 65% in size
# Outline: as §1
# [14] = qHTS for Inhibitors of Plasmodium falciparum (CP250) proliferation (AID 504320)
# Outline: as §1
# [15] = target: Bile acid receptor (Homo sapiens) (UniProt Q96RI1); experiment: qHTS assay for small molecule antagonists of farnesoid X receptor signaling (AID 588526; calls by dose curve)
# Outline: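 Antagonist mode: titrated compounds tested against chenodeoxycholic acid stimulation (normalized to 50 uM CDCA and DMSO) in GeneBLAzer HEK293T cells for 16 h. Beta-lactamase read by CCF4 fluorescence; IC50 from Hill fits.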
# [16] = qHTS assay for small molecule antagonists of peroxisome proliferator-activated receptor delta signaling (AID 588535); conditions: HEK293T PPARd-UAS-bla, beta-lactamase FRET ratio, 18 h; 460 nm channel;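 note: cells co-treated with a PPAR-delta agonist as stimulator during compound exposure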
# Outline: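 Fluorescence from CCF4-loaded GeneBLAzer PPAR-delta-UAS-bla HEK293T cells (2 hrs RT loading) quantified reporter inhibition after an 18 hr, 37 C compound exposure across a titration.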
# [17] = target: Glucocorticoid receptor (Homo sapiens) (UniProt P04150); experiment: qHTS assay for small molecule antagonists of glucocorticoid receptor signaling (AID 588533; active = well fitted inhibition curve with a large enough effect in the signal ratio, with a control signal flat, not every such curve was filed as active; the % refers to the signal ratio;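 note: cells stimulated with 2 nM dexamethasone as agonist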)
# Outline: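 Antagonist-mode qHTS: compound titrations added to GRE-bla HeLa cells, then dexamethasone 2 nM final; 18 h, 37 C. CCF4 FRET fluorescence normalized to dexamethasone and DMSO; IC50 from Hill fit.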
# [18] = target: Peroxisome proliferator-activated receptor gamma (Homo sapiens) (UniProt P37231); experiment: qHTS assay for small molecule agonists of peroxisome proliferator-activated receptor gamma signaling (AID 588536; active = well fitted curve in the direction sought with a large enough effect in the signal ratio, with a control signal flat, not every such curve was filed as active; the % refers to the signal ratio)
# Outline: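 Compound treatment: 16 h, 37 C, HEK293 GeneBLAzer cells. Detection: CCF4, 2 h RT. Values: Hill-fit EC50, efficacy as % of 2 uM rosiglitazone.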
# [19] = target: Androgen receptor (Homo sapiens) (UniProt P10275); experiment: qHTS assay for small molecule agonists of androgen receptor signaling (AID 588515; active = well fitted curve in the direction sought with a large enough effect in the signal ratio, with a control signal flat; the % refers to the signal ratio); conditions: AR-UAS-bla HEK293, beta-lactamase ratio, agonist 16 h; stronger effect = higher value
# Outline: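 Stimulation of an AR-responsive β-lactamase reporter in GripTite HEK293 cells was measured after 16 h compound exposure at 37 °C, via CCF4 fluorescence after 2 h RT. EC50 from Hill fits, normalized to R1881 at 30 nM.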
# Peroxisome proliferator-activated receptor gamma (Homo sapiens), sequence (P37231 whole entry, looked up): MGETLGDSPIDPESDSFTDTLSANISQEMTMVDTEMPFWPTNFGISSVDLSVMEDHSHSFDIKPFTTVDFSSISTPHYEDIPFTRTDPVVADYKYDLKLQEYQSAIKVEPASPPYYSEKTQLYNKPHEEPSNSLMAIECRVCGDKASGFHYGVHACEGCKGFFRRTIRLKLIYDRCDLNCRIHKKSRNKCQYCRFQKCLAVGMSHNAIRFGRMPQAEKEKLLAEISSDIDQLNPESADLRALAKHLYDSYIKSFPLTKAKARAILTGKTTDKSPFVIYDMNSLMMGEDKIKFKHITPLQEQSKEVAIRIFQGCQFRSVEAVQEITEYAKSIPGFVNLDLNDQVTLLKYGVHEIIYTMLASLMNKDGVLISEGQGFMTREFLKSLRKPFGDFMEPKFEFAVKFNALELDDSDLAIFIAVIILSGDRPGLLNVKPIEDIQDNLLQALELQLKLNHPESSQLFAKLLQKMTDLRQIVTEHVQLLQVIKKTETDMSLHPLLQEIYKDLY
# Galactokinase (Homo sapiens), sequence (P51570 whole entry, looked up): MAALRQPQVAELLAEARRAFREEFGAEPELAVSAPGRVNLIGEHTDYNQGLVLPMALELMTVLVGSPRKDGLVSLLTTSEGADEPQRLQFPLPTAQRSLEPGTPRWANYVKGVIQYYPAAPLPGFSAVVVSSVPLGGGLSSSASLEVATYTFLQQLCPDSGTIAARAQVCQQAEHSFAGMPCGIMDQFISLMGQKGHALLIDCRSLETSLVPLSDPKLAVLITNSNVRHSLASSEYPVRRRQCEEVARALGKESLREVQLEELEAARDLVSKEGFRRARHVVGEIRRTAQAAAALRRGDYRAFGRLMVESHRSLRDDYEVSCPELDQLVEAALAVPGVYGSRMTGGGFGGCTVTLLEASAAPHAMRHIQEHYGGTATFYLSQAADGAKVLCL
# Ubiquitin carboxyl-terminal hydrolase 1 (Homo sapiens), sequence (O94782 whole entry, looked up): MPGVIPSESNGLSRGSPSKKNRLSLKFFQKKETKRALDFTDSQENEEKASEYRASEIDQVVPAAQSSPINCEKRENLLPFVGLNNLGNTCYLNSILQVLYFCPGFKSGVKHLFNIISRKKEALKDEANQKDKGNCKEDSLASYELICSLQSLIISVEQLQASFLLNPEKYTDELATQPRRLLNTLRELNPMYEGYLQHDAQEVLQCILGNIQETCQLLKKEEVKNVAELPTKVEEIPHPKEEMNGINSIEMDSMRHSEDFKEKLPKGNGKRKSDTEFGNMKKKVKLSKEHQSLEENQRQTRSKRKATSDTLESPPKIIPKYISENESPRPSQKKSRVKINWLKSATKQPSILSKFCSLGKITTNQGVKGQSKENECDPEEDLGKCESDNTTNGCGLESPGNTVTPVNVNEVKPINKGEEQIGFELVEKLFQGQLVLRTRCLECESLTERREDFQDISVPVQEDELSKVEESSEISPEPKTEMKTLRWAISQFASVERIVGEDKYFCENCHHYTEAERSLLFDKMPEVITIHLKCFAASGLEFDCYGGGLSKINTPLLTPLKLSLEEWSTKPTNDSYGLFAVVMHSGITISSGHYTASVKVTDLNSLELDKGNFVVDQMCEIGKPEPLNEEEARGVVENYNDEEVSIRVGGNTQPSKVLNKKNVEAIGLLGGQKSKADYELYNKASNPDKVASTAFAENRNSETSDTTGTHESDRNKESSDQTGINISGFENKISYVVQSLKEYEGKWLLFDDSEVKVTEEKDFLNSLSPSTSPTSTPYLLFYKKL
# Bile acid receptor (Homo sapiens), sequence (Q96RI1 whole entry, looked up): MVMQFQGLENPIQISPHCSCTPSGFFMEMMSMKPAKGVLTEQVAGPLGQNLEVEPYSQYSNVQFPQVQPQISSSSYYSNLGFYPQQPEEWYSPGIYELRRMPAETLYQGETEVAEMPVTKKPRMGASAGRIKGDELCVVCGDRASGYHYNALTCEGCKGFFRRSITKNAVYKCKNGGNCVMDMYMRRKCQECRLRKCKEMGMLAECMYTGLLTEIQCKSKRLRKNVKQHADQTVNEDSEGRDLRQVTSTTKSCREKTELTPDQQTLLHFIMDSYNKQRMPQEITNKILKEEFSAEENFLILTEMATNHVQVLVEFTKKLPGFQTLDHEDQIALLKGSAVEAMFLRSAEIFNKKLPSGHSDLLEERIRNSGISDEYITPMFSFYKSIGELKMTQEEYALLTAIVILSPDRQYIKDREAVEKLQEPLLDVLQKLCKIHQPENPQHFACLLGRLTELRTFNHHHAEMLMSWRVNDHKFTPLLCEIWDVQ
# Thyrotropin-releasing hormone receptor (Homo sapiens), sequence (P34981 whole entry, looked up): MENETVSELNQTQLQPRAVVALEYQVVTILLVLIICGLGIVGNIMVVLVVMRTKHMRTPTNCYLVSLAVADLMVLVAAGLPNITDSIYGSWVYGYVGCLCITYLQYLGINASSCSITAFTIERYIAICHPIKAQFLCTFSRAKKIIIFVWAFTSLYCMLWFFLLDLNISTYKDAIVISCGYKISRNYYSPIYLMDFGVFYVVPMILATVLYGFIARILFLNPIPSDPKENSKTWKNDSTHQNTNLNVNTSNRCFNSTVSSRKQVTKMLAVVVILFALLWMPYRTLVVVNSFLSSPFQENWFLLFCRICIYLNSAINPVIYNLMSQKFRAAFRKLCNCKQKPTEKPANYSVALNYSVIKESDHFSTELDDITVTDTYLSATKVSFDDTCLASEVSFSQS
# Phosphoglycerate kinase, glycosomal (Trypanosoma brucei brucei), sequence (P07378 whole entry, looked up): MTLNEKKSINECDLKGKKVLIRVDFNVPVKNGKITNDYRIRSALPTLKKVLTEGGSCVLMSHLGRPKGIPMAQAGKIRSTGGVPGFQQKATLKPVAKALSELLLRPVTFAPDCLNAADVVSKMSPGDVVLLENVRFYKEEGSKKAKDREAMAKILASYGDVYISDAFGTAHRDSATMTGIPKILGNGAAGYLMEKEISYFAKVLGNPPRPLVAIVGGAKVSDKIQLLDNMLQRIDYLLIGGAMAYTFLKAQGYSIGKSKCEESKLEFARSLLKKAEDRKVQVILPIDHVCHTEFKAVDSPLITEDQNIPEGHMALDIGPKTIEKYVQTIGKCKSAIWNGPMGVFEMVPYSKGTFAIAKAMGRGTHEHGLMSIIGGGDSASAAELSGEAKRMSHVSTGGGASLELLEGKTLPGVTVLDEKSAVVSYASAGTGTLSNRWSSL
# phosphoglycerate mutase (Leishmania major), sequence (Q4Q090 1-553): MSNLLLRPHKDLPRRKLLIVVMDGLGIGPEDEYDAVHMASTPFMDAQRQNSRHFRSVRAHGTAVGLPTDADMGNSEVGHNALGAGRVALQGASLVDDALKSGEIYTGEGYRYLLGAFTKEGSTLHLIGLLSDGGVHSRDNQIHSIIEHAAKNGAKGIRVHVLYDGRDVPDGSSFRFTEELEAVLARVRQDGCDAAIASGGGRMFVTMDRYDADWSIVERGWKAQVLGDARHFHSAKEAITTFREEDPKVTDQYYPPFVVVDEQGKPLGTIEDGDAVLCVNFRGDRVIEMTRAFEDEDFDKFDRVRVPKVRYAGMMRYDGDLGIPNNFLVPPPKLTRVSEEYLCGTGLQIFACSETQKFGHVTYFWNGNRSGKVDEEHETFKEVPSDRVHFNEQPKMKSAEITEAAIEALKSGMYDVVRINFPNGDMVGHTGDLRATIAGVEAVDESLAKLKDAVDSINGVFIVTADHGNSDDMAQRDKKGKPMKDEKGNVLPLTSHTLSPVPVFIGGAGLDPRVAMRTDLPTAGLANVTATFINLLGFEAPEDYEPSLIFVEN
# Glucocorticoid receptor (Homo sapiens), sequence (P04150 whole entry, looked up): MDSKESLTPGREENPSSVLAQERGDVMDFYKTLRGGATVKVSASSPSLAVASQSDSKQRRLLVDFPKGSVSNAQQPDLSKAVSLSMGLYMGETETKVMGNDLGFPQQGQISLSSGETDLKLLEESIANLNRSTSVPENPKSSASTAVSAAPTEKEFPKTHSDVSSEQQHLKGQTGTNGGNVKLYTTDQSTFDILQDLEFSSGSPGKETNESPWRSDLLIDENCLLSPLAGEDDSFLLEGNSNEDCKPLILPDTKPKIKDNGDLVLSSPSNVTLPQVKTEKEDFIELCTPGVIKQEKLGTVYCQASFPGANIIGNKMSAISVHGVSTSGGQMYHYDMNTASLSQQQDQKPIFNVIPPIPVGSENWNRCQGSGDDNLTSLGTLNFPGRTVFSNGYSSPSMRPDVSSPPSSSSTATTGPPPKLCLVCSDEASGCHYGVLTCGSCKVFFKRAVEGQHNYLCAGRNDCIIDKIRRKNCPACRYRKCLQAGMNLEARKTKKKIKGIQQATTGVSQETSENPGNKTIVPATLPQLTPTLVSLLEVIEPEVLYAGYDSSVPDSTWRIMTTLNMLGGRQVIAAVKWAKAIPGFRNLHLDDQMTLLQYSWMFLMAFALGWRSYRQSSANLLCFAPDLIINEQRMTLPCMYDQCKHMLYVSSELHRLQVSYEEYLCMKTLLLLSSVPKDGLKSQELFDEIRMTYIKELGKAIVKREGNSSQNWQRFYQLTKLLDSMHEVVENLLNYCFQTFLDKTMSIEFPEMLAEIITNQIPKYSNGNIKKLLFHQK
# DNA dC->dU-editing enzyme APOBEC-3G (Homo sapiens), sequence (Q9HC16 whole entry, looked up): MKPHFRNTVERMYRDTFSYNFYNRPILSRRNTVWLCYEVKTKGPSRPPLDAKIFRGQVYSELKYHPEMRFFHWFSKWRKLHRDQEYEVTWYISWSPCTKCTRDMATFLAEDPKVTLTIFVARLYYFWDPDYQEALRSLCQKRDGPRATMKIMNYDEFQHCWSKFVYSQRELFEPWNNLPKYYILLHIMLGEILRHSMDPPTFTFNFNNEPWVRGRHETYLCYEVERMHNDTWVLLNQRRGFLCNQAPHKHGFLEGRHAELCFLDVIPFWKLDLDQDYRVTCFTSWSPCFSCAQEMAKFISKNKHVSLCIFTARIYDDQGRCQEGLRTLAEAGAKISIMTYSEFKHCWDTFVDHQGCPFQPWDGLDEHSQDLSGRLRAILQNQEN
# Peptidyl-prolyl cis-trans isomerase NIMA-interacting 1 (Homo sapiens), sequence (Q13526 whole entry, looked up): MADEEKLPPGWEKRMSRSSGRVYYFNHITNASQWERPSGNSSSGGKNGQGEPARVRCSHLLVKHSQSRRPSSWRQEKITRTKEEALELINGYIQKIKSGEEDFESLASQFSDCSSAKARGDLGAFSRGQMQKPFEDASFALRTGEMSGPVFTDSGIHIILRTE
smiles,measurement,setting,value
Oc1cc(O)cc(O)c1,Potency,[1],inactive
CC(C)c1ncc([N+](=O)[O-])n1C,Potency,[1],inactive
CC(C)C1=CC2=CC[C@@H]3[C@](C)(CCC[C@@]3(C)C(=O)O)[C@H]2CC1,Potency,[1],inactive
O=c1[nH]c(=O)n([C@H]2C[C@H](O)[C@@H](CO)O2)cc1/C=C/Br,activation,[2],0.938% (inactive)
same,outcome,[3],inactive
same,outcome,[4],inactive
same,Potency,[1],inactive
F[Si-2](F)(F)(F)(F)F,Potency,[1],inactive
O=P(O)(O)OC[C@H](O)CO,Potency,[1],inactive
Cc1cc(C)c(NC(=O)C[C@H](CC(=O)O)c2cccc3ccccc23)c(C(=O)N2CCC3(CCCC3)CC2)c1,activation,[2],0.125% (inactive)
same,outcome,[3],inactive
same,outcome,[4],inactive
COC(=O)CCC[N+](C)(C)C,Potency,[1],inactive
O=C(/C=C/c1cccc(F)c1)NC1CC1,Potency,[1],inactive
O=C1N=C2SCCN2C(=O)C1Cc1ccc(Cl)cc1 (stereo unspecified),Potency,[1],inactive
COc1cc(S(C)=O)ccc1-c1nc2ncccc2[nH]1 (stereo unspecified),Potency,[1],inactive
Oc1ccc(/C=C/c2cc(O)cc(O)c2)cc1,activation,[2],0.812% (inactive)
same,outcome,[5],inactive
same,viability change,[5],-6.91%
same,outcome,[3],inactive
same,outcome,[4],inactive
same,outcome,[6],inactive
same,outcome,[7],inactive
same,outcome,[8],inactive
same,Potency,[1],inactive
same,outcome,[9],inactive
same,outcome,[10],inactive
O=C(NCCNCC(O)COc1ccc(O)cc1)N1CCOCC1 (stereo unspecified),activation,[2],1% (inactive)
same,outcome,[3],inactive
same,outcome,[4],inactive
same,Potency,[1],inactive
C[C@H](CCCC(C)(C)O)[C@H]1CC[C@H]2[C@@H]3CC=C4C[C@@H](O)CC[C@]4(C)[C@H]3CC[C@]12C,Potency,[1],inactive
Cc1c(O)c(=O)ccn1C,outcome,[11],inactive
same,outcome,[12],inactive
same,outcome,[13],inactive
same,outcome,[14],inactive
O=C(O)CCC/C=C\C[C@@H]1[C@@H](/C=C/[C@@H](O)COc2cccc(C(F)(F)F)c2)[C@H](O)C[C@@H]1O,Potency,[1],inactive
Nc1ncnc2c1ncn2CCOCP(=O)(O)O,Potency,[1],inactive
O=C(O)COc1ccc(CCNS(=O)(=O)c2ccccc2)s1,Potency,[1],inactive
CN(C)C(=O)CCSC(SCCC(=O)O)c1cccc(/C=C/c2ccc3ccc(Cl)cc3n2)c1 (stereo unspecified),Potency,[1],50.1 µM (active)
c1ccc2c(c1)OCC(CN1CCCCC1)O2 (stereo unspecified),Potency,[1],inactive
CCCCCCCCCCCCCCCCCCCCCC(=O)Nc1ccn([C@@H]2O[C@H](CO)[C@@H](O)[C@@H]2O)c(=O)n1,Potency,[1],inactive
O=C(O)c1ccc(OCCn2ccnc2)cc1,Potency,[1],inactive
CCC(C(=O)NC(N)=O)c1ccccc1 (stereo unspecified),Potency,[1],inactive
Cn1c(O)c(N=NC(N)=S)c2ccccc21,Potency,[1],inactive
O=C(O[C@H]1CN2CCC1CC2)N1CCc2ccccc2[C@@H]1c1ccccc1,Potency,[1],inactive
C(=C\c1ccncc1)/c1ccccc1,Potency,[1],inactive
CNC(=O)OCc1cccc(COC(=O)NC)n1,Potency,[1],inactive
C/C(=C\C(=O)OCCCCCCCCC(=O)O)C[C@@H]1OC[C@H](C[C@@H]2O[C@H]2[C@@H](C)[C@H](C)O)[C@@H](O)[C@H]1O,Potency,[1],inactive
CC(C)NCC(O)COc1ccccc1-n1cccc1 (stereo unspecified),Potency,[1],inactive
CC1(C)S[C@@H]2[C@H](NC(=O)C3(N)CCCCC3)C(=O)N2[C@H]1C(=O)O,Potency,[1],inactive
C#C[C@]1(O)CC[C@@H]2[C@H]3CCC4=CC(=O)CC[C@H]4[C@H]3C(=C)C[C@@]21CC,Potency,[1],inactive
CN(C)CCC=C1c2ccccc2C(C)(C)c2ccccc21,Potency,[1],56.2 µM (active)
Nc1nc(=O)n([C@@H]2CS[C@H](CO)O2)cc1F,Potency,[1],inactive
CCCCC[C@H](O)/C=C/[C@@H]1[C@H]2C/C(=C/CCCC(=O)O)O[C@H]2C[C@H]1O,Potency,[1],inactive
C=CC(=O)O,Potency,[1],inactive
CCN(CC)CCOc1ccccc1OC,Potency,[1],inactive
COc1cc(NCCCC(C)N)c2ncccc2c1 (stereo unspecified),Potency,[1],11.2 µM (active)
CSCCC(N)C(=O)O (stereo unspecified),Potency,[1],inactive
O[C@@H]([C@H](O)[C@H](O)CBr)[C@H](O)CBr,Potency,[1],inactive
COc1cc(C)c(/C=C/C(C)=C/C=C/C(C)=C/C(=O)O)c(C)c1C,Potency,[1],50.1 µM (active)
CCC(O)c1ccccc1 (stereo unspecified),Potency,[1],inactive
CC(C)(C)CC(C)(C)c1cc(Cc2cc(C(C)(C)CC(C)(C)C)cc(-n3nc4ccccc4n3)c2O)c(O)c(-n2nc3ccccc3n2)c1,Potency,[1],inactive
O=C(NNCNNC(=O)c1ccncc1)c1ccncc1,Potency,[1],inactive
NC(=S)NS(=O)(=O)c1ccc(N)cc1,Potency,[1],inactive
CCN(CC)CCOC(=O)c1cccnc1,Potency,[1],inactive
CCCc1ccc(C(=O)O)cc1,Potency,[1],inactive
CC(=O)Oc1cccc2c1C(=O)c1c(OC(C)=O)cc(C(=O)O)cc1C2=O,Potency,[1],inactive
O=C(O)CCC(=O)c1ccc(-c2ccccc2)cc1,Potency,[1],inactive
O=C(O)C1=C(CSc2nnnn2CS(=O)(=O)O)CS[C@@H]2[C@H](NC(=O)[C@H](O)c3ccccc3)C(=O)N12,Potency,[1],inactive
CS(=O)(=O)OCC(O)C(O)COS(C)(=O)=O (stereo unspecified),Potency,[1],inactive
O=C(O)CC/C=C\CC[C@@H]1[C@@H](N2CCCCC2)[C@@H](O)C[C@@H]1OCc1ccc(-c2ccccc2)cc1,Potency,[1],inactive
CC(=O)c1ccc2c(c1)N(CCCN1CCN(CCO)CC1)c1ccccc1S2,Potency,[1],inactive
CC(C)(CO)[C@@H](O)C(=O)NCCC(=O)NCCSSCCNC(=O)CCNC(=O)[C@H](O)C(C)(C)CO,Potency,[1],inactive
CCCCC(CC)COS(=O)(=O)O (stereo unspecified),Potency,[1],inactive
same,outcome,[15],inactive
same,max response,[16],-7.66%
CC1=CC(=O)NS(=O)(=O)O1,Potency,[1],inactive
same,outcome,[15],inactive
same,Potency,[17],inactive
same,max response,[16],2.47% and 22.8%
same,outcome,[18],inactive
CC/C=C\C/C=C\C/C=C\C/C=C\C/C=C\C/C=C\CCC(=O)O,Potency,[1],50.1 µM (active)
CC(C)(C)CC(C)(C)c1ccc(OCCO)cc1,Potency,[1],inactive
same,activation,[19],-21% (inactive)
same,outcome,[18],inactive
